# Results taken from PubChem BioAssay (NCI).
# This is part of a sample that, as a whole, favours compounds with a hit. Of some 83,000 tested, about 20% had one in any assay.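 Activity criterion: percent growth below 10, measured after cells in 96-well plates were exposed to a single compound concentration for 48 hours.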 A number with no mark means an inactive call. Activity calls are given as the source filed them.
# Experiments:
# Assay in all cases: NCI-60 one-dose screen, 48 h (100 = growth as untreated, 0 = no growth, -100 = all killed)
# Conditions in all cases: 10 µM unless noted
# [1] = system: DU-145 prostate
# [2] = system: K-562 leukemia
# [3] = system: MALME-3M melanoma
# [4] = system: MDA-MB-231 breast
# [5] = system: SF-268 CNS
# [6] = system: SF-539 CNS
# [7] = system: UACC-257 melanoma
# [8] = system: M14 melanoma
# [9] = system: HCT-15 colon
# [10] = system: HT29 colon
# [11] = system: SNB-75 CNS
# [12] = system: SNB-19 CNS
# [13] = system: U251 CNS
# [14] = system: PC-3 prostate
# [15] = system: SK-MEL-5 melanoma
# [16] = system: UACC-62 melanoma
# [17] = system: LOX IMVI melanoma
# [18] = system: SK-MEL-28 melanoma
# [19] = system: RXF 393 renal
# [20] = system: SF-295 CNS
SMILES,growth [1],growth [2],growth [3],growth [4],growth [5],growth [6],growth [7],growth [8],growth [9],growth [10],growth [11],growth [12],growth [13],growth [14],growth [15],growth [16],growth [17],growth [18],growth [19],growth [20]
Cc1[nH]n(C(=O)c2ccncc2)c(=O)c1N=Nc1ccc(O)c(C(=O)O)c1,132%,91.1%,94.2%,94%,106%,100%,-14.1% (active),114%,112%,115%,89.9%,116%,119%,102%,106%,96.2%,75.7%,109%,,
COC(=O)C1(C)COP(=O)(NC23CC4CC(CC(C4)C2)C3)OC1 (stereo not given),95.4%,106%,,119%,104%,110%,101%,104%,101%,100%,94.9%,104%,99.5%,94.6%,99.9%,109%,98.2%,98.7%,107%,104%
CC(=O)[C@@]1(O)[C@H](C)C[C@H]2[C@@H]3C=C(C)C4=Cc5c(cnn5-c5ccccc5)C[C@]4(C)[C@H]3[C@@H](O)C[C@@]21C,54.6%,-60.9% (active),41.8%,26.1%,27.9%,-21.8% (active),54.6%,43.7%,-27.9% (active),-76.9% (active),40.4%,70.2%,6.52% (active),1.78% (active),38.1%,1.84% (active),4.75% (active),43.6%,,-49.1% (active)
CN1CCN(c2ccc(N3Cc4ccccc4OC4=C3C(=O)c3c(O)ccc(O)c3C4=O)cn2)CC1,-95.9% (active),,-84.2% (active),-75.1% (active),-6.04% (active),-58.3% (active),-88.9% (active),,-74.9% (active),-42.8% (active),-21.8% (active),,-4.98% (active),1.25% (active),-61.9% (active),-59.9% (active),-71.4% (active),-60% (active),-93.6% (active),
O=C(Nc1ccccc1Cl)Oc1ccc2ccccc2c1,107%,85.3%,,88.7%,101%,92.5%,93.5%,101%,99.2%,98.9%,83.7%,,103%,102%,110%,91.8%,95.1%,106%,99.6%,
Nc1ncnc2c1N=C(c1ccc(F)cc1)CC(c1sc(Cl)nc1Cl)N2 (stereo not given),98.8%,,111%,88.2%,85.4%,85.7%,91%,,102%,92.2%,74%,92.9%,84.7%,79.5%,92%,94.5%,93%,102%,78.3%,95.8%
NCCCOc1cc2ccccc2cc1C(=O)NCCCOc1cc2ccccc2cc1C(=O)Nc1ccc(Cl)cc1O,-21.3% (active),,-82.5% (active),-87.9% (active),-27.8% (active),-93.7% (active),-69.2% (active),-74.6% (active),-55.3% (active),-90.7% (active),-68.2% (active),-65.9% (active),-86.1% (active),-86.1% (active),-70% (active),-88.6% (active),-89.6% (active),-89.2% (active),-96.5% (active),
CCN(CC)CCNc1c(C)cc(CO)c(Cl)c1C,120%,115%,,104%,,103%,96.7%,,106%,97%,90.2%,92.8%,105%,97.9%,106%,102%,98.8%,104%,119%,104%
COc1ccc(/C(=C\c2ccc3c(c2)OCO3)C(=O)Nc2nc3ccccc3s2)cc1,102%,,95.3%,102%,96%,104%,99.7%,107%,93.2%,94.6%,103%,109%,101%,106%,98.9%,102%,100%,104%,118%,
CCOC(=O)NNc1cccc(Cl)c1,,102%,93.6%,76.3%,110%,99.8%,103%,104%,107%,109%,77.2%,98%,100%,89.7%,101%,83.8%,92.8%,109%,100%,109%
Cc1cc(NC(=O)c2ccc(N)cc2)ccc1N=Nc1ccc2cc(S(=O)(=O)O)cc(S(=O)(=O)O)c2c1,,110%,116%,109%,115%,107%,102%,112%,104%,99%,101%,129%,92.9%,85.6%,111%,114%,99%,117%,110%,106%
O=C(Nc1ccc(Br)cc1)Nc1ccccc1Cl,91.1%,84.5%,,72.5%,93.8%,89.3%,88%,89.2%,87.1%,95.3%,77.8%,,91.9%,83.9%,101%,56.5%,81.3%,107%,83%,
Cc1nc2n[nH]c(N)c2nc1C,119%,,105%,120%,,103%,96.8%,125%,103%,93.6%,93.1%,103%,107%,102%,96.6%,106%,98.9%,105%,119%,105%
O=C(NCCNC(=O)c1cc(S(=O)(=O)NCCc2ccccc2)c(O)c(O)c1O)c1cc(S(=O)(=O)NCCc2ccccc2)c(O)c(O)c1O,77.1%,,94.3%,59.9%,45.9%,20.3%,86.1%,44.4%,40.5%,108%,63%,35.7%,31.3%,40.2%,15.6%,-15% (active),15%,54.2%,78.1%,
COc1cc(-c2nc(-c3nc4cc(C(=O)c5ccccc5)ccc4[nH]3)cc3c2[nH]c2ccccc23)cc(OC)c1OC,,80.3%,102%,86.4%,99.5%,80.6%,109%,85.8%,83.1%,104%,71.5%,103%,82%,65.8%,75.2%,76%,85.2%,102%,93.8%,77.1%
CN(C)c1ccc(C(c2ccccc2)c2ccc(N(C)C)cc2)cc1,101%,73.4%,,98.5%,89.9%,112%,98.1%,93%,99.7%,90.4%,108%,,77.7%,90.7%,106%,98.3%,90%,107%,107%,
Cc1ccc(O)c(Cc2ccccc2)c1,108%,,143%,96.7%,99.6%,100%,93.7%,101%,107%,97.2%,74.9%,96.9%,94.6%,79.9%,109%,90.2%,96.4%,108%,103%,
